Screening results from PubChem.
Most compounds without a hit are left out; they make up all but 18% or so of the library.
Six1-Eya2 inh: Six1/Eya2 interaction inhibition; Q15475+O00167; AlphaScreen GST-Six1/His-Eya2 binding, biochemical; active compounds read low; activity change, % (no concentration beside the values); 0.56% of 360,000 active; AID 651725; in the data active = activity change below about -65%; inconclusive = mostly about -30% to -63%
Target sequence (O00167 whole entry, looked up): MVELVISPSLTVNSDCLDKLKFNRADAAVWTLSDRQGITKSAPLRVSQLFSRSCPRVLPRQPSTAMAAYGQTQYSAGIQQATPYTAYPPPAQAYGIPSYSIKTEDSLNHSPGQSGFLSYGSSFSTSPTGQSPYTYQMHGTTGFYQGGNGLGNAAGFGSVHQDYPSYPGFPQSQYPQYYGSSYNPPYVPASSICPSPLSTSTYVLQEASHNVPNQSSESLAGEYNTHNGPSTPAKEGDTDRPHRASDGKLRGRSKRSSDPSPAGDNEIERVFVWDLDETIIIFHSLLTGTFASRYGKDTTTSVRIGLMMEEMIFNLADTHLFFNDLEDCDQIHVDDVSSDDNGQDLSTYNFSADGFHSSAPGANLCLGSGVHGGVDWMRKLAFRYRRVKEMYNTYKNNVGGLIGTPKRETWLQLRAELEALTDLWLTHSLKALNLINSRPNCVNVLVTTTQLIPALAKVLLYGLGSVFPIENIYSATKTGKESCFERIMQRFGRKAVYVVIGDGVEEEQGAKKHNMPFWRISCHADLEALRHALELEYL
Target sequence (Q15475 whole entry, looked up): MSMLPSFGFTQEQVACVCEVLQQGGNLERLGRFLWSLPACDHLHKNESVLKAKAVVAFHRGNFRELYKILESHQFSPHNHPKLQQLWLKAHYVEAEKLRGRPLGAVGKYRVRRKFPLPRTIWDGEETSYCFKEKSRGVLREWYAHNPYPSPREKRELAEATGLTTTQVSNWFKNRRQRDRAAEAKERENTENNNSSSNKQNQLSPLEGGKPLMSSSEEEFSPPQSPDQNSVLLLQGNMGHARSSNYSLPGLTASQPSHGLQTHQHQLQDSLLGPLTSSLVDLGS
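Homogeneous AlphaScreen proximity assay pairing GST-Six1 with His-tagged Eya2 (added as 5X mix: 250 nM and 500 nM) in 50 mM Tris pH 8.0, 300 mM NaCl, 1 mM TCEP. Glutathione donor and nickel acceptor beads; 1 h, 37 °C, dark.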
IL1B secr inh: blocks inflammasome-driven IL-1 beta release; THP-1 LPS/ATP IL-1B secretion, AlphaLISA, 16 h; active compounds read low; activity change, % at 57.5 µM; 4.7% of 360,000 active; in the data active = activity change below about -50%; inconclusive = mostly about -30% to -49%
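Secreted IL-1B measured by AlphaLISA bead assay after 16 h compound exposure of THP-1 cells; compounds (final up to 57.5 uM) added 1 h before LPS (250 ng/mL) and ATP (1.25 mM) stimulation; lower signal means less secretion.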
TDP1 inh: inhibitors of human tyrosyl-DNA phosphodiesterase TDP1 | AID 485290 | Potency, µM (top dose mostly 130 µM), inactives show top-dose activity change, negative = inhibition, actives largely listed as inhibitors | 0.28% of 350,000 active | recombinant TDP1, AlphaScreen DNA substrate cleavage; note: potency is the fitted concentration of half-maximal effect; nearly all actives have a fitted effect of over 40% in size
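Recombinant E. coli-expressed Tdp1 (1 nM) preincubated with compound 15 min at RT, then 5'-biotin/3'-phosphotyrosine-FITC DNA substrate (15 nM) added for 5 min. AlphaScreen beads (10 ug/ml) added, 10 min RT; tyrosine-FITC cleavage read as signal loss.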
TDP1 cell CPT: growth inhibition of DT40 Tdp1-/-;hTDP1 cells with camptothecin (screen for TDP1 inhibitors); 12% of 420,000 active; chicken DT40 Tdp1-/-;hTDP1 cells + 20 nM CPT, ATP luminescence, 48 h; AID 686979; Potency, µM (top dose mostly 46.2 µM), for the others: top-dose activity change, negative = growth inhibition, hits mostly inhibitors; note: potency is the fitted concentration of half-maximal effect; nearly all actives have a fitted effect of over 55% in size
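Chicken DT40 Tdp1-/- cells stably complemented with human TDP1 were seeded at 400 cells/well in medium containing 20 nM camptothecin, exposed to pin-transferred compounds, and grown at 37 °C for at least 48 hr. Viability was read as ATP luminescence.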
TDP1 cell noCPT: qHTS for Inhibitors of human tyrosyl-DNA phosphodiesterase 1 (TDP1): qHTS in cells in absence of CPT. DT40 Tdp1-/- hTDP1 cells, no CPT, ATP luminescence, 48 h. Potency, µM (series often up to 46.2 µM), without a hit: at the top dose activity change, negative = growth inhibition, hits mostly inhibitors. 15% of 420,000 active. AID 686978, 2013; note: potency is the fitted concentration of half-maximal effect; nearly all actives have a fitted effect of over 55% in size
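Cells were dispensed at 400 per well, compounds added by pin tool, plates incubated ≥48 hr at 37 °C, then CellTiter-Glo added for 30 min at room temperature before luminescence reading. Line: DT40 Tdp1-/- complemented with hTDP1; camptothecin omitted.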
CtBP-E1A inh: inhibitors of CtBP/E1A interaction; AlphaScreen GST-E1A/His-CtBP binding, 1536-well; active compounds read low; activity change, % (no concentration beside the values); 0.49% of 340,000 active; in the data active = activity change below about -65%; inconclusive = mostly about -30% to -63%
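Homogeneous bead-based format: GST-tagged E1A captured on glutathione donor beads, His-tagged CtBP on nickel acceptor beads; compounds precede bead addition by 2 h at 37 °C.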
* hit, by the source's call; ? = inconclusive; · = no result given; ! = not active in a repeat; [ ] = another dose, or the depositor's remark. Unless noted, calls come from the whole dose curve; as a rule, active = well fitted curve in the direction sought with a large enough effect; inconclusive = small, poorly fitted or top-dose-only effect, or another doubt; inactive = no such curve, though single readings can be large; an effect the other way counts as inactive or inconclusive. % is set by controls: 0 for no effect and ±100 for the full control effect.

SMILES	Six1-Eya2 inh	IL1B secr inh	TDP1 inh	TDP1 cell CPT	TDP1 cell noCPT	CtBP-E1A inh
Cc1ccc(CC(=O)NCc2ccc(F)cc2)cc1	0	0	3%	4.1µM*	4.6µM*	-2
Cc1cc(C(=O)Cn2nc(C(=O)O)c3ccccc3c2=O)c(C)n1CCc1ccc(Cl)cc1	-11	-26	2%	21µM*	?	-11
O=[N+]([O-])c1cc(S(=O)(=O)N2CCCCCC2)ccc1Cl	-7	-104*	-5%	?	8.2µM*	-2
Cc1ccc(CNC(=O)c2nc(-c3ccc(Cl)cc3)n3c2CCCCC3)cc1	·	·	11%	?	18µM*	·
CCc1ccc2nc(Nc3nc(COC)cc(=O)[nH]3)nc(C)c2c1	-3	?	-6%	9.2µM*	23µM*	-6
CCc1ccc2nc(NC(=O)c3cc(C)on3)sc2c1	4	1	4%	9.2µM*	8.2µM*	-12
CC(C(=O)Nc1ccc(Cl)cc1)N1C(=O)NC2(CCCC2)C1=O (configuration not stated)	12	-12	0%	?	21µM*	6
Cc1ccc(Oc2nnc(-c3ccccc3)c3ccccc23)cc1	-1	-20	3%	21µM*	?	1
Cc1ccc(S(=O)(=O)N2CCOCC2)cc1NC(=O)CN(C)CC(=O)Nc1cccc(F)c1	-17	-16	·	?	21µM*	-2
O=C(NCc1ccccc1CN1CCCC1)C1CCN(S(=O)(=O)c2ccc(F)c(F)c2)CC1	6	-51*	0%	-16%	-22%	-3
O=C(O)/C=C/C(=O)Nc1ccccc1-c1ccccc1	10	-15	-2%	8.2µM*	10µM*	12
COc1cc(C(=O)Oc2ccccc2/C=N/NC(=O)c2ccc(C)cc2)cc(OC)c1OC	-15	91	1%	1µM*	0.65µM*	-20
Cc1occc1-c1nnc(SCC(=O)N2CCOCC2)n1Cc1ccco1	0	1	5%	-2%	-8%	-3
O=C(CCNC(=O)c1ccc([N+](=O)[O-])cc1)NCC1COc2ccccc2O1 (configuration not stated)	8	10	-14%	3%	15%	-2
COc1ccc2c(CNCCc3ccc(SC)cc3)c(C(=O)O)n(Cc3ccc(F)cc3)c2c1	·	·	8%	16µM*	12µM*	·
CCc1ccc(CNC(=O)c2cc(-c3ccc(Br)s3)nc3ccccc23)cc1	·	·	5%	?	18µM*	·
Cc1ccc(NC(=O)CN(C)C(=O)c2cc(-c3ccccc3)nn2-c2ccccc2)cc1	-16	3	7%	?	?	-3
Cc1cc(=O)oc2cc(OCC(=O)N3CCN(c4ccccc4)CC3)c(Cl)cc12	1	19	1%	-1%	10%	8
CSc1ccccc1NC(=O)c1cccs1	12	-4	1%	6%	-19%	3
COCC#Cc1cnc2c(c1)C(=O)N([C@H](C)CO)C[C@H](C)[C@@H](CN(C)S(=O)(=O)c1ccccc1)O2	2	20	·	11%	0%	2
COc1ccc(CNc2ncc(-c3ccccc3)n2C)c(OC)c1OC	0	16	·	?	15µM*	·
CC(C)(C)OC(=O)N/N=C\c1ccc([N+](=O)[O-])s1	5	-19	6%	-1%	?	-1
CCCN(CCC)CCNC(=O)c1cc(-c2ccc(Br)s2)nc2ccccc12	·	·	5%	18µM*	?	·
O=C(CCn1cccn1)N1CCCC(N2CCN(c3cccc(C(F)(F)F)c3)CC2)C1 (configuration not stated)	-3	2	4%[56.1 µM]	?	15µM*	3
Cc1c(C(=O)NC(=S)Nc2ccccc2N2CCCC2)cccc1[N+](=O)[O-]	?	1	7%	?	?	-19
SMILES	Six1-Eya2 inh	IL1B secr inh	TDP1 inh	TDP1 cell CPT	TDP1 cell noCPT	CtBP-E1A inh
Cc1cc(C)cc(OCC(=O)N(Cc2ccc(Cl)cc2)C2CCS(=O)(=O)C2)c1 (configuration not stated)	·	·	1%	?	?	·
O=C(NCCC1=CCCCC1)c1ccc(Cl)c(S(=O)(=O)Nc2ccccc2)c1	-3	19	4%	-23%	-26%	23
CC(C)C[C@H]1CN(CCCC[C@@H]2CNC(=O)C(=O)N2CC2CCCCC2)C(=O)C(=O)N1CCc1ccccc1	15	22	·	14%	-15%	33
O=C(c1ccccc1Sc1cccc2ccccc12)N1CCOCC1	-2	-1	4%	13µM*	21µM*	-2
Cc1ccc(NC(=O)c2ccc(CNS(=O)(=O)c3cccc(C(F)(F)F)c3)cc2)cc1	10	24	-1%	-4%	-8%	2
CCOC(=O)C1=C(CSc2nc(-c3ccccc3)ccc2C#N)OC(N)=C(C#N)C1c1cccnc1 (configuration not stated)	-18	36	3%	2.9µM*	4.6µM*	-17
Cc1ccc(-c2nnc3sc(CCc4ccccc4)nn23)cc1	-2	0	-7%	?	?	21
COc1ccc(C2CCCN2C(=S)Nc2ccc(C)cc2Cl)cc1OC (configuration not stated)	-11	-20	6%	?	16µM*	2
CCOC(=O)c1ccc(CN(Cc2ccc(F)cc2)S(=O)(=O)c2cc(C(=O)Nc3ccccc3CC)ccc2F)cc1	·	·	5%	?	-14%	·
Cc1cccc(Nc2ncnc3nc[nH]c23)c1C	6	0	3%	-14%	-16%	4
CCOC(=O)CNS(=O)(=O)c1cc(-c2nnc(Nc3cccc(O)c3)c3ccccc23)ccc1C	·	·	-7%[12.3 µM]	?	?	·
COc1ccc(S(=O)(=O)N(C)c2ccc(C(=O)N3CCN(C)CC3)cc2)cc1	-11	10	4%[56.1 µM]	-15%	-28%	3
CCOC(=O)c1c(CC(C)C)csc1NC(C)=O	14	14	5%	8%	-10%	7
N#Cc1cc2c(nc1SCC(O)CS(=O)(=O)Cc1ccc(Cl)cc1)CCCC2 (configuration not stated)	-15	-61*	7%	?	?	10
CNc1ncnc2c1ncn2[C@H]1CN(C2CCCC2)C[C@@H](CO)O1	4	-3	·	1.6µM*	-9%	2
COC(=O)N[C@@H]1C[C@H]2[C@@H]3CC[C@H]4C[C@@H](OC)CC[C@]4(C)[C@H]3CC[C@]12C	4	51	0%	?	?	-1
N#CC(C#N)=C1C=C2C=C(N3CCCCC3)CCC2CC1 (configuration not stated)	1	-6	8%	26µM*	21µM*	9
